Test results taken from the OligoGym collection.

Target: LGALS7B
Test: pooled miR-30 sensor sort-seq; sequence = guide strand
Conditions: shRNA
Note: reference of the scale not given here.

| Sequence | sensor-assay potency score (higher = more potent) |
| --- | --- |
| ATGATGAGCACCTCGAAGGGCT | -0.649 |
| TTGAAGACCACCTCCGACGTGT | 0.725 |
| TTTACATGGAACCTGCTGGCAT | -0.552 |
| TGAAATGCAGGGCGGCATCGGA | -1.07 |
| TTGCTGTTGAAGACCACCTCCG | -0.31 |
| TTGGGAGGAACCAAGCCGCGAA | -0.897 |
| ATTGGGAGGAACCAAGCCGCGA | -1.73 |

Target: LHCGR
Test: as above
Conditions: shRNA

| Sequence | sensor-assay potency score (higher = more potent) |
| --- | --- |
| TTTGGTGGAAGAAATATCCAAG | -0.193 |
| TTACTGTGCTTTCACATTGTTT | -1.55 |
| TAACTCAGCACATTTGTAGTGT | 0.247 |
| TTATTTGATCCAGTGAAGCCAT | -0.633 |
| TTGACAAATGTTTCTCTTGATG | -1.44 |
| TCCATTGTGCATCTTCTCCAGA | -0.921 |
| TAGTCGAGTGAGACCGGCCGTG | -0.508 |
| TATAGTTTGAGTGTTACAGATT | -0.877 |
| TTCACTTTCCTTACTGTGCTTT | 0.168 |
| TTGGTAGCCATTAATTCTGGGT | -0.032 |
| TAAGCTGAAAAATCTTTCCTTC | 0.265 |
| TAATCGCAGCTTTTGGTCCAGG | -1.08 |

Target: LHFPL3
Test: as above
Conditions: shRNA

| Sequence | sensor-assay potency score (higher = more potent) |
| --- | --- |
| TACATGTTAACTCTAGAGCATT | -1.25 |
| TTAGCTTGTGTTCATTCTCAGG | -1.28 |
| TAATCCATGATCACATCTCTTT | -0.691 |
| TTAGTTGTTAACTACTTCCAGA | -0.755 |
| TTTTACTTCATCTGAGTCCCAG | 0.0126 |
| TTAAACAGAACACAGACTTGGT | 0.0174 |
| TAGCCTATAATATTACACGTGA | -0.577 |
| TATCTTGTACACAGTGGCCGTG | -0.302 |
| ATATCTTGTACACAGTGGCCGT | -1.29 |
| TAAAATAGGAATGTGGTCCTAA | 0.497 |
| TTTACTTCATCTGAGTCCCAGC | -0.606 |
| TACTTGTCTGTCTTTTCTCCAC | -0.0892 |

Target: LHFPL4
Test: as above
Conditions: shRNA

| Sequence | sensor-assay potency score (higher = more potent) |
| --- | --- |
| AAGTCGGTGAAGGAGCCCCGGC | -1.53 |
| AGATCTTGTAGACCGTAGCCGT | -1.61 |
| TCCGCATGTAGTGCTCGTGGTA | -1.39 |
| AAAATCTTTGTTCTCCGGCTTG | -0.289 |
| TTCCGCATGTAGTGCTCGTGGT | -0.829 |
| TAGACCGTAGCCGTGTTGCAGA | -0.559 |
| AAATCTTTGTTCTCCGGCTTGA | -0.165 |
| TAGTGCTCGTGGTAGAGCTTGG | -0.315 |
